According to PubChem BioAssay:

Assay: small molecules captured by biotinylated probe aFGF2 – biochemical, small-molecule microarray, fluorescence 635/667, stem cell growth factor project, primary screen (AID 1067);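 further: measures binding of biotinylated aFGF2 protein to printed compounds on slides; z-score merges feature fluorescence and signal-to-noise across triplicate slides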
Settings: higher = more signal

SMILES | composite z-score
COCCCNC(=O)[C@@]1(Cc2ccccc2)COC(c2ccc(OCCCO)cc2)=N1 | -0.0745
COC(=O)[C@]1(Cc2ccccc2CN=[N+]=[N-])N=C(c2ccc(OCCCO)cc2)O[C@@H]1c1ccccc1CN=[N+]=[N-] | -0.087
O=C1NC(=O)C2C1C=CC(C(O)c1ccc(-c3ccccc3)s1)N2Nc1ccccn1 (stereo not given) | -0.0605
C=C(C(=O)CC[C@H](OC(=O)c1cccnc1)c1ccc(OCCO)cc1)C(C)C | 0.0612
Cc1ccc(N2C(=O)c3ccccc3[C@](C)(C(=O)NC(C)C)[C@@H]2c2ccc(CO)cc2)nc1 | -0.254
CCCCC=C[C@@H](NC(=O)CCc1ccccc1)c1ccccc1 | 0.0601
C=CCC(OC(C)=O)[C@@H]1[C@@H](N(Cc2cccc3ccccc23)C(=O)c2ccc(C)cc2)c2cc(OCCCO)ccc2N1C(=O)c1ccc2ccccc2c1 (stereo not given in full) | -0.152
C[C@]12C(=O)N(CCCCCO)[C@@H]3C(=O)N(c4ccc(Cl)cc4)CC=CC31O[C@@H]1/C=C\CCCOC(=O)C12 (stereo not given in full) | -0.221
O=C1c2ccccc2[C@](Cc2ccccc2I)(C(=O)NCC(F)(F)F)[C@H](c2ccc(CO)cc2)N1Cc1ccccc1 | 0.0363
O=C(O)[C@@]1(Cc2ccccc2)COC(c2ccc(OCCCO)cc2)=N1 | -0.0886
COCCCNC(=O)[C@]1(Cc2ccccc2)N=C(c2ccc(OCCCO)cc2)O[C@@H]1c1ccccc1N=[N+]=[N-] | 0.12
COCCOC(=O)N1C(=O)[C@@]2(c3cc(C#Cc4ccc(OC)cc4)ccc31)[C@H](C(=O)N1CCc3cc(OC)c(OC)cc3C1)[C@H]1C(=O)O[C@H](c3ccccc3)[C@H](c3ccccc3)N1[C@@H]2c1ccc(OCCO)cc1 | -0.0567
CC(C)NC(=O)[C@@]1(Cc2ccccc2I)c2ccccc2C(=O)N(Cc2ccccc2C(F)(F)F)[C@H]1c1ccc(CO)cc1 | -0.0316
COC(=O)[C@@]1(Cc2ccc(OC)cc2)[C@H]2c3cc(C(=O)N(C)C)n(Cc4cc(F)c(F)c(F)c4)c3C[C@H]2CN1C(=O)c1ccccc1 | 0.329
O=C1N(CCS(=O)(=O)c2ccccc2)Cc2ccccc2C[C@@]12COC(c1ccc(OCCCO)cc1)=N2 | 0.212
Cc1ccc(S[C@]2(C(=O)O)CC(=O)N(Cc3ccccc3C(F)(F)F)[C@@H]2c2ccc(CO)cc2)cc1 | -0.172
O=C1N(CCS(=O)(=O)c2ccccc2)c2ccccc2[C@H]2OC(c3ccc(OCCCO)cc3)=N[C@@]12CCS(=O)(=O)c1ccccc1 | 0.415
CC(C)C(CO)N1C(=O)[C@@H]2[C@H]3C(=O)OCC=C[C@H]3OC23C=CCN(CCN2CCOCC2)C(=O)[C@@H]13 (stereo not given in full) | -0.166

SMILES | composite z-score
CC(C)(C)OC(=O)CC[C@@]1(C(=O)N2CCCCC2)N=C(c2ccc(OCCCO)cc2)O[C@@H]1c1ccccc1N=[N+]=[N-] | 0.147
CCCCCCC#C[Si](O[C@H](c1ccccc1)c1cn(Cc2cccc(Cl)c2)nn1)(C(C)C)C(C)C | -0.161
C=CCOC(=O)[C@@H]1[C@H]2C(=O)O[C@H](c3ccccc3)[C@H](c3ccccc3)N2[C@H](c2ccc(OCCOC(=O)[C@@H]3C[C@@H]4C(=O)N5CCC[C@H]5C(=O)N4[C@@H]3c3cccc(OCCO)c3)cc2)[C@@]12C(=O)Nc1ccc(I)cc12 | -0.0927
C=CCC(OC(C)=O)[C@@H]1[C@@H](N(Cc2cccc3ccccc23)C(=O)Cc2ccc(F)cc2)c2cc(OCCCO)ccc2N1C(=O)Cc1ccc(OC)cc1 (stereo not given in full) | -0.116
CO[C@H]1O[C@H](CO)[C@@H](OC(=O)Nc2ccc(C(F)(F)F)cc2)[C@H](OC(=O)Nc2ccccc2)[C@H]1OC(=O)Nc1ccccc1 | 0.233
C=C(COC)C(=O)CC[C@H](OC(=O)c1ccccc1-c1ccccc1C(=O)O)c1ccc(CO)o1 | -0.128
CC(C)CNC(=O)[C@@]1(C)c2ccccc2C(=O)N(Cc2ccccc2)[C@H]1c1ccc(CO)cc1 | -0.206
CCC[C@@H]1C[C@@]1(CCC)[C@@H](NC(=O)c1ccco1)c1ccc(Cl)cc1 | -0.163
[N-]=[N+]=NCc1ccccc1[C@H]1OC(c2ccc(OCCCO)cc2)=N[C@@]1(Cc1ccccc1)C(N)=O | 0.0138
COc1ccc([Si](C)(C)[C@H]2[C@H](CCO)O[C@@]3(C(=O)N(Cc4cccc(N5CCOC5=O)c4)c4ccccc43)[C@@H]2C)cc1 | -0.034
C[N+](C)(C)CCCC[C@@H]1NC(=O)[C@@H]2C[C@H](C(=O)NCCCCCNC(=O)CS)[C@H](c3cccc(OCCO)c3)N2C1=O | 0.0402
COCCOC(=O)N1C(=O)[C@@]2(c3cc(C#CC4(O)CCCCCC4)ccc31)[C@H](C(=O)NC[C@H](O)c1ccccc1)[C@H]1C(=O)O[C@H](c3ccccc3)[C@H](c3ccccc3)N1[C@@H]2c1ccc(OCCO)cc1 | 0
COc1cccc(C)c1NC(=O)O[C@H]1[C@H](OC(=O)Nc2ccccc2)[C@H](OC(=O)Nc2ccccc2)[C@@H](OC)O[C@@H]1CO | -0.0216
COC(=O)[C@@]1(Cc2ccccc2)[C@H]2c3cc(C(=O)N4CCCC4)n(Cc4ccccc4)c3C[C@H]2CN1C(=O)c1ccccc1 | 0.113
COc1cc2c(cc1OC)CN(C(=O)[C@@H]1[C@H]3C(=O)O[C@H](c4ccccc4)[C@H](c4ccccc4)N3[C@H](c3ccc(OCCO)cc3)[C@@]13C(=O)Nc1ccc(C#CCCO)cc13)CC2 | 0.105
COc1ccc([Si](C)(C)[C@@H]2[C@@H](CC(=O)N(CCO)Cc3ccccc3)O[C@]3(C(=O)N(C)c4c(Br)cc(C)cc43)[C@H]2C)cc1 | -0.13
COC(=O)[C@@]1(Cc2ccccc2)[C@H]2c3cc(C(=O)N4CCCC4)n(Cc4ccc(OC(F)(F)F)cc4)c3C[C@H]2CN1C(=O)c1ccccc1 | 0.337
